Results as given in PubChem BioAssay (EPA / NIEHS).
“And” between values parts separate entries of the source, which are not always exact repeats. Equal values may be shown once. Results filed as inconclusive are left out. A structure can be active in one record and inactive in another. The source made the active and inactive calls. How the source made its calls, unless noted: active means hit-call score of the fitted dose curve at least 0.9, where 1 is the maximum; inconclusive means response in the unintended direction; inactive means score below 0.9.

Experiments:
TIMP1, TIMP1 (gene 7076) = assay: LTEA_HepaRG_TIMP1: Life Technologies and Expression Analysis (LTEA) Assay for TIMP1 using HepaRG (AID 2283534; active means hit-call score of the fitted dose curve at least 0.9, where 1 is the maximum; inactive means score below 0.9); details: mRNA level, 48 h; actives raise or lower the signal
Outline: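 Differentiated human HepaRG cells in serum-free induction medium were exposed 48 h to chemicals (8 half-log concentrations, top 100 uM, 0.5% DMSO). TIMP1 mRNA was quantified by TaqMan qRT-PCR, normalized to ACTB/GAPDH/POLR2A; bidirectional fit versus DMSO.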

[1] = read-out: Tumor necrosis factor receptor 1 (TNFRSF1A), TNFRSF1A (gene 7132); assay: LTEA_HepaRG_TNFRSF1A: Life Technologies and Expression Analysis (LTEA) Assay for Tumor necrosis factor receptor 1 (TNFRSF1A) using HepaRG (AID 2283535; active means hit-call score of the fitted dose curve at least 0.9, where 1 is the maximum; inactive means score below 0.9); details: mRNA level, 48 h; actives raise or lower the signal
Outline: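 Differentiated human HepaRG cells were exposed in duplicate for 48 h in serum-free induction medium to eight concentrations (top 100 uM, half-log steps, 0.5% DMSO). TNFRSF1A mRNA was quantified by qRT-PCR, normalized to ACTB, GAPDH and POLR2A, then fitted bidirectionally against DMSO.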

[2] = read-out: Thyroid Hormone Responsive (THRSP), THRSP (gene 7069); assay: LTEA_HepaRG_THRSP: Life Technologies and Expression Analysis (LTEA) Assay for Thyroid Hormone Responsive (THRSP) using HepaRG (AID 2283536; active means hit-call score of the fitted dose curve at least 0.9, where 1 is the maximum; inactive means score below 0.9); details: mRNA level, 48 h; actives raise or lower the signal
Outline: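 THRSP transcript quantified by Fluidigm qRT-PCR against three housekeeping genes after 48 h chemical exposure of HepaRG cells in serum-free induction medium; eight-point half-log series, top 100 uM, 0.5% DMSO vehicle, duplicate wells.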

[3] = read-out: Cellular tumor antigen p53 (Homo sapiens) (UniProt P04637); assay: LTEA_HepaRG_TP53: Life Technologies and Expression Analysis (LTEA) Assay for Tumor Protein P53 (TP53) using HepaRG (AID 2283537; active means hit-call score of the fitted dose curve at least 0.9, where 1 is the maximum; inactive means score below 0.9); details: mRNA level, 48 h; actives raise or lower the signal
Outline: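 Read-out is TP53 transcript level by microfluidic qRT-PCR, normalised to three housekeeping genes and fitted bidirectionally against DMSO. Human HepaRG cells received compounds for 48 h, highest concentration 100 uM.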

[4] = read-out: UDP glucuronosyltransferase (UGT1A1), UGT1A1 (gene 54658); assay: LTEA_HepaRG_UGT1A1: Life Technologies and Expression Analysis (LTEA) Assay for UDP glucuronosyltransferase (UGT1A1) using HepaRG (AID 2283538; active means hit-call score of the fitted dose curve at least 0.9, where 1 is the maximum; inactive means score below 0.9); details: mRNA level, 48 h; actives raise or lower the signal
Outline: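 mRNA induction or loss of UGT1A1, by TaqMan qRT-PCR, in duplicate HepaRG wells after 48 h exposure to half-log dilutions topping at 100 uM; DMSO (0.5%) served as baseline.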

[5] = read-out: UDP glucuronosyltransferase (UGT1A6), UGT1A6 (gene 54578); assay: LTEA_HepaRG_UGT1A6: Life Technologies and Expression Analysis (LTEA) Assay for UDP glucuronosyltransferase (UGT1A6) using HepaRG (AID 2283539; active means hit-call score of the fitted dose curve at least 0.9, where 1 is the maximum; inactive means score below 0.9); details: mRNA level, 48 h; actives raise or lower the signal
Outline: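 Human HepaRG cells were dosed for 48 h in serum-free induction medium with 0.5% DMSO vehicle, eight-point half-log series from 100 uM, in duplicate. UGT1A6 mRNA was measured by qRT-PCR, normalized to ACTB, GAPDH, POLR2A, and fitted bidirectionally against DMSO.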

[6] = read-out: X-box binding protein 1 (XBP1), XBP1 (gene 7494); assay: LTEA_HepaRG_XBP1: Life Technologies and Expression Analysis (LTEA) Assay for X-box binding protein 1 (XBP1) using HepaRG (AID 2283540; active means hit-call score of the fitted dose curve at least 0.9, where 1 is the maximum; inactive means score below 0.9); details: mRNA level, 48 h; actives raise or lower the signal
Outline: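 Differentiated human HepaRG cells in serum-free induction medium were exposed in duplicate for 48 h to eight half-log concentrations up to 100 uM in 0.5% DMSO. XBP1 mRNA was quantified by qRT-PCR, normalised to ACTB, GAPDH and POLR2A, with bidirectional fitting against DMSO.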

[7] = LTEA_HepaRG_LDH_cytotoxicity: Cytotoxicity Assessment in the Life Technologies and Expression Analysis (LTEA) Assay (AID 2283563);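 on AC50: LDH activity released into spent culture medium as a marker of cell death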
Outline: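 Differentiated human HepaRG cells, plated 48 h beforehand, were switched to serum-free induction medium and exposed for 48 h to eight half-log concentrations (top 100 uM) in 0.5% DMSO. LDH was measured in spent medium; activity was fitted relative to DMSO vehicle.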

[8] = target: Cellular tumor antigen p53 (Homo sapiens) (UniProt P04637); assay: TOX21_p53_BLA_p2_ratio: Tox21 HCT-116 p53 Agonism Beta-lactamase Assay, Ratio, Phase 2 (AID 2283592)
Cellular tumor antigen p53 (Homo sapiens), sequence (P04637 whole entry, looked up): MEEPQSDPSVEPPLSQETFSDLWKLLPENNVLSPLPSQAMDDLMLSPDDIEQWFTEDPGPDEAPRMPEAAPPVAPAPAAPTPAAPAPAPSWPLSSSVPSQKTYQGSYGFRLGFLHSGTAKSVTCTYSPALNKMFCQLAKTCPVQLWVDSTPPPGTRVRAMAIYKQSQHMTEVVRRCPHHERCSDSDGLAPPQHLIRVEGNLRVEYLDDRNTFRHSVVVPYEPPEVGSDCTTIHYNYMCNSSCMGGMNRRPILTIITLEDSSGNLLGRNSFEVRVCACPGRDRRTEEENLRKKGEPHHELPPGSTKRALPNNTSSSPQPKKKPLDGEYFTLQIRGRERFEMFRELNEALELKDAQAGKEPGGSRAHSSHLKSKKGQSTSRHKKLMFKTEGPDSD
Outline: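 Ratio endpoint: beta-lactamase cleavage of CCF4-AM, blue (460 nm) over green (530 nm). HCT116 reporter line; 16 h treatment, 37C; substrate 2 h RT.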

[9] = TOX21_p53_BLA_p3_viability: Viability Assessment in the Tox21 HCT-116 p53 Agonism Beta-lactamase Assay, Phase 3 (AID 2283593);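 further: cells exposed to compound for 16 h before reading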
Outline: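 Cellular ATP was quantified by CellTiter-Glo luminescence, read after 30 min at room temperature. Beforehand, HCT116 cells (4000/well) received compound 5 h post-seeding, 217-fold diluted from DMSO, then incubated 16 h at 37C.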

[10] = target: Cellular tumor antigen p53 (Homo sapiens) (UniProt P04637); assay: TOX21_p53_BLA_p3_ratio: Tox21 HCT-116 p53 Agonism Beta-lactamase Assay, Ratio, Phase 3 (AID 2283596)
Outline: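 Cells were seeded at 4000/well, rested 5 h at 37C, then dosed with DMSO compound solutions (217-fold dilution) for 16 h. CCF4-AM substrate was loaded for 2 h at room temperature, and the 460/530 nm emission ratio was fitted for gain of signal versus DMSO.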

[11] = target: Cellular tumor antigen p53 (Homo sapiens) (UniProt P04637); assay: TOX21_p53_BLA_p4_ratio: Tox21 HCT-116 p53 Agonism Beta-lactamase Assay, Ratio, Phase 4 (AID 2283601)
Outline: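 Signal is the blue/green (460nm/530nm) ratio of cleaved versus uncleaved CCF4-AM substrate, read after 2 h substrate loading. Cells were HCT116 carrying the p53-responsive beta-lactamase reporter, dosed 16 h at 37C, 5% CO2; CellTiter-Glo measured in parallel.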

[12] = Tanguay_ZF_120hpf_MORT_legacy: (Legacy) Oregon State University Tanguay Lab 120 Hour Post-fertilization zebrafish Assay for Mortality (AID 2283633)
Outline: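 Dechorionated Tropical 5D wild-type zebrafish embryos, one per well from 6 hpf, were statically exposed at 28C in the dark until 120 hpf (0.64% DMSO final). Mortality was scored as present/absent by brightfield microscopy, fitted positively versus DMSO.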

[13] = Tanguay_ZF_120hpf_YSE_legacy: (Legacy) Oregon State University Tanguay Lab 120 Hour Post-fertilization zebrafish Assay for Yolk Sac Edema (AID 2283634)
Outline: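 Tropical 5D wild-type embryos, dechorionated with pronase at 4 hpf, were exposed singly from 6 hpf to 120 hpf under static, sealed, dark conditions at 28C with 0.64% DMSO final. Yolk sac edema was scored present/absent by brightfield microscopy.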

[14] = Tanguay_ZF_120hpf_AXIS_legacy: (Legacy) Oregon State University Tanguay Lab 120 Hour Post-fertilization zebrafish Assay for Body Axis Malformation (AID 2283635);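 on AC50: potency for an increased fraction of larvae scored with body axis malformation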
Outline: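 Tropical 5D wild-type zebrafish embryos, dechorionated with pronase at 4 hpf, were placed singly in wells at 6 hpf and exposed statically to test chemical (0.64% DMSO final) at 28C until 120 hpf, then scored by brightfield for body axis defects.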

[15] = ATG_XTT_Cytotoxicity: Cytotoxicity Assessment in the Attagene TRANS-FACTORIAL HepG2 Assay (AID 2283584)
Outline: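 HepG2 human liver cells, transiently transfected with multiple GAL4-UAS reporter units, were dosed and read at 24 h by XTT as cell number. Loss of signal was fitted relative to DMSO negative control baseline.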

[16] = TOX21_p53_BLA_p4_viability: Viability Assessment in the Tox21 HCT-116 p53 Agonism Beta-lactamase Assay, Phase 4 (AID 2283597);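 further: hits lower the luminescence signal meaning cytotoxicity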
Outline: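 Cytotoxicity was inferred from loss of CellTiter-Glo luminescence. HCT116 cells had been dosed with compounds after 5 h plating, incubated 16 h at 37C and 5% CO2, and exposed to the CCF4-AM substrate for 2 h.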

[17] = target: Cellular tumor antigen p53 (Homo sapiens) (UniProt P04637); assay: TOX21_p53_BLA_p5_ratio: Tox21 HCT-116 p53 Agonism Beta-lactamase Assay, Ratio, Phase 5 (AID 2283599)
Outline: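 Beta-lactamase reporter ratio (blue 460 nm over green 530 nm, 405 nm excitation) after 2 h CCF4-AM loading, in HCT-116 cells exposed 16 h at 37 C to compounds pinned at 217-fold dilution. Increases relative to DMSO baseline scored.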

[18] = TOX21_p53_BLA_p5_viability: Viability Assessment in the Tox21 HCT-116 p53 Agonism Beta-lactamase Assay, Phase 5 (AID 2283600)
Outline: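 Luciferase-coupled ATP quantitation of cells treated for 16 h (37C, 5% CO2) with test chemicals delivered in DMSO via a 217-fold dilution; 4000 cells/well; reagent incubated 30 min at room temperature before luminescence reading.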

[19] = TOX21_p53_BLA_p2_viability: Viability Assessment in the Tox21 HCT-116 p53 Agonism Beta-lactamase Assay, Phase 2 (AID 2283591);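 further: compound exposure lasted 16 h at 37 °C; actives lower the ATP signal meaning cytotoxicity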
Outline: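 Cytotoxicity readout: CellTiter-Glo ATP luminescence, 30 min at room temperature, after the beta-lactamase read. Cells were HCT116 exposed 16 h at 37C to compounds pin-transferred at 217-fold dilution from DMSO stocks.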

Measured: AC50

CCCCCCCCCCCCCN1CC(C)OC(C)C1 (stereo not drawn)
not listed: [15] | [16] | [17] | [18] | [19]
inactive: all other assays above

CCCCOC(=O)c1ccccc1C(=O)OCc1ccccc1
not listed: TIMP1, TIMP1 (gene 7076) | [19]
inactive: all other assays above

[As]#[In]
not listed: [11] | [12] | [15] | [16] | [17] | [18] | [19]
inactive: all other assays above

CC(C)N(Cc1ccccc1)C(=O)C(C)(C)C
active: [4] 6.96 µM
not listed: [6] | [8] | [11] | [12] | [16] | [18] | [19]
inactive: all other assays above

Clc1ccccc1Cl
inactive: TIMP1, TIMP1 (gene 7076) | [1] | [2] | [4] | [5] | [6] | [7] | [15] | [12] | [13] | [14]

Clc1ccc(C(c2ccc(Cl)cc2)C(Cl)Cl)cc1
active: [2] 90.5 µM | [4] 6.66 µM | [8] 68 µM | [9] 79.1 µM and 50.6 µM | [10] 48.4 µM | [16] 63.4 µM and 46.7 µM | [17] 89.8 µM and 85.4 µM | [18] 81.2 µM and 73.1 µM
inactive: [1] | [3] | [5] | [6] | [7] | [15] | [8] | [10] | [12] | [13] | [14]

COc1cc(C=O)cc2c1[C@H](COC(N)=O)[C@]1(OC(C)=O)ON2C[C@H]2[C@@H]1N2C(C)=O
active: [4] 24.6 µM | [7] 1.54 µM | [8] 0.249 µM | [10] 0.56 µM | [17] 546 nM | [14] 51.3 µM
not listed: TIMP1, TIMP1 (gene 7076) | [11] | [12] | [18]
inactive: all other assays above

Nc1cc(Cl)cc(C(=O)O)c1Cl
not listed: TIMP1, TIMP1 (gene 7076) | [12] | [19]
inactive: all other assays above

ClC1=C(Cl)[C@]2(Cl)[C@H]3[C@H]([C@@H]4C=C[C@H]3C4)[C@@]1(Cl)C2(Cl)Cl
inactive: [1] | [3] | [5] | [6] | [7] | [15] | [8] | [9] | [10] | [17] | [18] | [11] | [12] | [13] | [14]
active: [2] 30.8 µM | [4] 6.68 µM | [9] 46 µM

CCCCC(CC)COC(=O)c1ccc(C(=O)OCC(CC)CCCC)c(C(=O)OCC(CC)CCCC)c1 (stereo not drawn)
not listed: TIMP1, TIMP1 (gene 7076) | [18] | [19]
inactive: all other assays above

Nc1ccc(N=Nc2ccccc2)cc1
active: TIMP1, TIMP1 (gene 7076) 50 µM | [1] 23.4 µM | [2] 11.4 µM | [4] 13 µM | [5] 19.8 µM | [6] 16.8 µM | [7] 11.9 µM
not listed: [11] | [12] | [15] | [19]
inactive: all other assays above

CC(C)(O)c1cnn2c(-c3ccc(F)c(-c4c(F)cccc4C#N)c3)cnc2n1
active: [4] 0.268 µM
not listed: [10] | [12] | [15] | [17] | [18]
inactive: all other assays above

O=Cc1ccco1
not listed: [7] | [11] | [15] | [18]
inactive: all other assays above

CCC12COCN1COC2
not listed: [12] | [15]
inactive: all other assays above

CCCCCOC(=O)c1ccccc1C(=O)OCCCCC
not listed: TIMP1, TIMP1 (gene 7076) | [8] | [9] | [11] | [12] | [18]
inactive: all other assays above

CN(C)C(=O)Nc1ccc(Cl)cc1
active: [4] 30.8 µM
not listed: TIMP1, TIMP1 (gene 7076) | [11] | [19]
inactive: all other assays above
